# NOMO-1 viab: NOMO-1 AML cell viability reduction, primary screen, STK33 inhibitor project, CellTiter-Glo luminescence; NOMO-1 AML viability, 72 h; inhibition, % (no concentration beside the values); actives 7.5% (n = 37,000); in the data active = inhibition above about 80%; inconclusive = no clear call, values can overlap the other calls
# Shh pathway inh: Hedgehog pathway signaling inhibitors, primary screen, luminescence, Shh-LIGHT2 cells, Gli-luciferase. Shh-LIGHT2 Gli-luciferase reporter, 30 h. inhibition, % (concentration not given with the values). actives 2.1% (n = 22,000). AID 2313, 2010;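 active = mean inhibition across valid replicates above about 65%, limit read from the data; inconclusive = mean under the limit, yet half or more replicates past it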;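 also: pathway switched on by Shh-conditioned medium diluted 1 in 25 in low serum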
# MITF inh: inhibitors of MITF, primary screen, MITF inhibitor project, cell-based, luminescence; inhibition, % (concentration not given with the values); actives 0.28% (n = 37,000); TRPM1 promoter luciferase, 24 h; in the data active = inhibition above about 85%; inconclusive = no clear call, values can overlap the other calls; inactive = below about 68%;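 also: human melanocyte line stably carrying TRPM1 promoter luciferase reporter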
# Numbers stand for hits; 0 = inactive; ? = inconclusive; - = no result given. Only some compounds are listed: those with a hit (about 7.8% of all), similar ones and a draw of the others.
SMILES,NOMO-1 viab,Shh pathway inh,MITF inh
Cc1ccc(C(C)C)c(OC(=O)CS(=O)c2ccc(C(F)(F)F)cc2[N+](=O)[O-])c1 (stereo unspecified),130,-,0
COc1ccc(NC(=O)Nc2ccc(OC)c(OC)c2)cc1OC,0,0,0
O=c1[nH]c(C2=C(O)Cn3c2nc(=O)c2ccccc23)nc2ccccc12,0,0,0
C[C@H](CO)N1C[C@H](C)[C@H](CN(C)S(=O)(=O)c2cccs2)Oc2ccc(NC(=O)Nc3ccc4c(c3)OCO4)cc2CC1=O,86.5,0,0
C[C@@H]1CN([C@@H](C)CO)C(=O)c2cc(NC(=O)Nc3cccc4ccccc34)ccc2O[C@@H]1CN(C)Cc1ccc(C(=O)Nc2ccccc2N)cc1,110.3,-,0
C[C@@H]1CN([C@H](C)CO)C(=O)c2cccc(NC(=O)c3ccc(-c4nccs4)cc3)c2O[C@H]1CN(C)Cc1ccc(Oc2ccccc2)cc1,0,0,0
C[C@@H]1CN([C@@H](C)CO)C(=O)Cc2cc(NC(=O)Cc3ccccc3)ccc2O[C@@H]1CN(C)Cc1ccc(C(=O)Nc2ccccc2N)cc1,96,-,0
Cc1ccc(S(=O)(=O)Nc2ccc3c(c2)CC(=O)N([C@H](C)CO)C[C@H](C)[C@H](CN(C)CC2CCCCC2)O3)cc1,99,0,0
O=C(COc1ccccc1)NC(=S)Nc1cc(-c2nc3ccccc3o2)ccc1Cl,0,-,0
CC1=C2CCC(C(=O)O)=CC2C(C(C)C)CC1 (stereo unspecified),0,0,0
C[C@H](CO)N1C[C@H](C)[C@H](CN(C)Cc2ccc(Oc3ccccc3)cc2)Oc2ccc(NC(=O)Nc3ccc(F)cc3)cc2C1=O,0,0,0
Cc1noc(C)c1S(=O)(=O)Nc1ccc2c(c1)CC(=O)N([C@H](C)CO)C[C@@H](C)[C@H](CN(C)Cc1ccc(-c3ccccc3)cc1)O2,0,0,0
COc1ccc(OC(C)c2nc(-c3cccnc3)no2)cc1 (stereo unspecified),0,-,0
Cn1c(SCC(=O)Nc2sc3c(c2C#N)CCCC3)nnc1-c1ccc(Cl)cc1Cl,0,-,0
C[C@H](CO)N1C[C@H](C)[C@H](CN(C)Cc2ccc3c(c2)OCO3)Oc2ccc(NC(=O)C3CCCCC3)cc2C1=O,94,-,0
C[C@@H]1CN([C@H](C)CO)C(=O)Cc2cc(NC(=O)CCC(F)(F)F)ccc2O[C@H]1CN(C)Cc1ccc(C(=O)Nc2ccccc2N)cc1,0,-,0
COc1ccc(NC(=O)CSc2nc(C)cc(C)n2)cc1,0,-,0
CC1CCC2(C)C(CC(O)C(O)C2(O)CO)C1(C)CCc1ccoc1 (stereo unspecified),0,0,0
C[C@@H]1CN([C@H](C)CO)C(=O)c2cc(NC(=O)Cc3cn(C)c4ccccc34)ccc2O[C@H]1CN(C)C(=O)Nc1cccc2ccccc12,0,-,0
CCOc1ccc(S(=O)(=O)Nc2nc3ccccc3nc2Nc2ccccc2)cc1,0,?,0
CCc1cccc(C(C)C)c1NC(=O)Nc1ccccc1,0,0,0
C[C@H](CO)N1C[C@H](C)[C@H](CN(C)Cc2ccc(C(=O)Nc3ccccc3N)cc2)Oc2ccc(NC(=O)Nc3ccc(C(F)(F)F)cc3)cc2C1=O,0,-,0
O=C(CSc1nc2ccccc2c(=O)n1-c1ccccc1)Nc1ccc(Br)cc1Cl,0,-,0
CSc1ccc(C(Nc2ccccn2)c2cc(Cl)c3cccnc3c2O)cc1 (stereo unspecified),112.5,-,0
COc1ccc(C(=O)CC2(O)C(=O)N(Cc3ccc(C)cc3)c3ccc(Cl)cc32)cc1[N+](=O)[O-] (stereo unspecified),124,-,0
SMILES,NOMO-1 viab,Shh pathway inh,MITF inh
C[C@@H]1CN([C@@H](C)CO)C(=O)Cc2cc(NC(=O)CCC(F)(F)F)ccc2O[C@@H]1CN(C)Cc1ccc(Cl)c(Cl)c1,124,0,0
Cc1ccc(S(=O)(=O)Nc2cccc3c2O[C@@H](CN(C)Cc2ccc(C(=O)Nc4ccccc4N)cc2)[C@H](C)CN([C@@H](C)CO)C3=O)cc1,?,-,0
C[C@@H]1CN([C@H](C)CO)C(=O)Cc2cc(NC(=O)Nc3ccc(C(F)(F)F)cc3)ccc2O[C@H]1CN(C)S(=O)(=O)c1cccs1,0,-,0
CC(C)(CCO[C@@H]1O[C@H](CO[C@@H]2OC[C@@H](O)[C@H](O)[C@H]2O)[C@@H](O)[C@H](O)[C@H]1O)C[C@@H]1C(C(=O)O)=CC[C@]2(C(=O)O)C1=CCC1[C@@]3(C)CC[C@H](O[C@@H]4O[C@H](CO[C@@H]5O[C@H](CO)[C@@H](O)[C@H](O)[C@H]5O)[C@@H](O)[C@H](O)[C@H]4O)C(C)(C)C3CC[C@]12C (stereo partly specified),-,106.4,-
CCOC(=O)c1cnc2c(c(C3CC3)nn2C)c1N1CCOCC1,0,-,0
COc1ccc(C(=O)O)cc1NC(=S)NC(=O)COc1ccc(Br)cc1,0,-,0
C[C@@H]1CN([C@H](C)CO)C(=O)Cc2cc(NC(=O)CCC(F)(F)F)ccc2O[C@H]1CN(C)Cc1ccccc1,0,0,0
Cc1nc2ccccc2cc1C(N)=O,0,-,0
COc1cc2ccc(=O)oc2c(CC=C(C)C)c1OC,0,0,0
O=[N+]([O-])c1nn(-c2ccc(Cl)cc2)n(O)c1=NCc1ccccn1,112,-,0
O=C(Oc1ccc(-c2ccccc2)cc1)c1cccs1,0,0,0
C[C@H](CO)N1C[C@H](C)[C@H](CN(C)S(=O)(=O)c2cccs2)Oc2ccc(NC(=O)Nc3ccc(C(F)(F)F)cc3)cc2CC1=O,123.3,-,0
CCc1ccc(-n2nc3cc(C)c(NC(=O)COc4ccccc4[N+](=O)[O-])cc3n2)cc1,0,-,0
COc1ccc(NC(=O)CC(=O)CSc2ccccc2)cc1,112,0,0
C[C@H]1CN([C@@H](C)CO)C(=O)c2cc(NC(=O)CCCCCC(=O)Nc3ccccc3N)ccc2O[C@@H]1CN(C)Cc1ccncc1,0,-,0
C[C@@H]1CN([C@H](C)CO)C(=O)Cc2cc(NC(=O)Nc3ccc4c(c3)OCO4)ccc2O[C@H]1CN(C)Cc1ccc(-c2ccccc2)cc1,98,0,0
CC1CCCC[C@H]2C(=O)C=C[C@H](O)[C@@H]2CC(=O)O1 (stereo partly specified),108.0,0,0
COc1ccc(C(NC(=O)c2cccnc2)c2cc(Cl)c3cccnc3c2O)cc1OC (stereo unspecified),109,-,0
C[C@H]1CN([C@@H](C)CO)C(=O)Cc2cc(NS(=O)(=O)c3ccc(Cl)cc3)ccc2O[C@H]1CN(C)CC1CCCCC1,135,0,0
NS(=O)(=O)c1ccc(CCNC(=O)c2cc(-c3cccnc3)nc3ccc(Cl)cc23)cc1,0,-,0
O=C(CS(=O)c1ccccc1[N+](=O)[O-])Nc1cccc(C(F)(F)F)c1 (stereo unspecified),0,-,0
C[C@H]1CN([C@@H](C)CO)C(=O)Cc2cc(NS(=O)(=O)c3ccc(Cl)cc3)ccc2O[C@@H]1CN(C)CC1CCCCC1,120,0,0
Cc1cc(C)c2c(=O)[nH]c(SCC(=O)NCc3ccccc3)nc2n1,0,-,0
O=C(Cn1cc(C(=O)c2ccccc2F)c2ccccc21)Nc1cccc(C(F)(F)F)c1,0,-,0
C[C@H]1CN([C@@H](C)CO)C(=O)Cc2cc(NC(=O)Nc3ccc(C(F)(F)F)cc3)ccc2O[C@@H]1CN(C)S(=O)(=O)c1ccccc1,0,-,0

# High-throughput results deposited in PubChem by Broad Institute.
